# Sampled rows, rich in hits. Any-hit rate of the full collection: about 22%.
# Pf growth 96h – inhibits malaria parasite growth, 96 h; 320,000 tested, 6.9% active; Potency, µM (series often up to 28.7 µM), without a hit: at the highest dose activity change, negative = inhibition, usual class: inhibitors; AID 504834; P. falciparum luciferase reporter growth, 96 h; note: potency is the fitted concentration of half-maximal effect; % is set by controls: 0 for no effect and ±100 for the full control effect
#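 Plates of compound plus infected erythrocytes (2% hematocrit, 0.05% parasitemia final) incubate 96 hours, 37 C, 5% CO2. Detection reagent added; reduced luminescence from the parasites' luciferase reporter flags inhibition.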
# Cycloheximide cs – counter-screen for Shiga toxin inhibitors: cycloheximide protein synthesis inhibition; AID 2314; 300,000 tested, 12% active; cell reporter, cycloheximide protein synthesis inhibition counterscreen; max response, %; in the data active = max response mostly above about 13%, no sharp cut-off; inactive = mostly below about 14%; note: read at 38.3 µM for the half of the compounds with a filed dose; 0% is about no effect
# LmPK inhibitor – inhibitors of Leishmania mexicana pyruvate kinase | purified LmPK, Kinase-Glo ATP luminescence, 1 h | Potency, µM (top dose mostly 57.5 µM), for the others: at the highest dose activity change, negative = inhibition, usual class: inhibitors | 290,000 tested, 0.37% active; note: potency is the fitted concentration of half-maximal effect; % is set by controls: 0 for no effect and ±100 for the full control effect
# Target sequence (Q27686 whole entry, looked up): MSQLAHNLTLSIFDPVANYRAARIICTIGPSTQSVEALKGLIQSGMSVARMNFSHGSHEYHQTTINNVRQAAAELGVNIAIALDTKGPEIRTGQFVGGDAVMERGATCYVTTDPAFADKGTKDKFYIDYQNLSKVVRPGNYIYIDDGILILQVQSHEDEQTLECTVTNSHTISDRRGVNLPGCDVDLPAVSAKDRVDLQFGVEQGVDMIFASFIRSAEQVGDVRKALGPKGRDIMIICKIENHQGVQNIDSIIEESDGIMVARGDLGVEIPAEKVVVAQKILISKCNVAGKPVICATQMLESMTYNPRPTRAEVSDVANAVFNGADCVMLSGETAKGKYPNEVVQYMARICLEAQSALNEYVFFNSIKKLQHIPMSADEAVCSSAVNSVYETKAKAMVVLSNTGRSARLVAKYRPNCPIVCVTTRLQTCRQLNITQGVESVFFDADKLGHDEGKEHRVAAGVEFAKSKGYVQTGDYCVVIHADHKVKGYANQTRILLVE
#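 ATP generated from ADP (0.1 mM) and PEP (0.5 mM) by 0.1 nM LmPK over 1 h at room temperature (pH 7.2 imidazole buffer) was detected by coupled luciferase luminescence. Values were normalized to uninhibited and no-enzyme wells.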
# Shiga inhibitor – inhibitors of Shiga toxin in Vero cells. Vero cells, Shiga toxin protein synthesis inhibition reporter. inhibition, % at 38.7 µM. 290,000 tested, 9.2% active. AID 2315; in the data active = inhibition mostly above about 28%, no sharp cut-off; inactive = mostly below about 43%; note: 0% is about no effect
# Pf growth 48h – inhibits P. falciparum growth in the first generation, 48 h | Potency, µM (series often up to 28.7 µM), without a hit: at the top dose activity change, negative = inhibition, hits mostly inhibitors | AID 504832 | P. falciparum luciferase growth in erythrocytes, 48 h | 310,000 tested, 5.9% active; note: potency is the fitted concentration of half-maximal effect; % is set by controls: 0 for no effect and ±100 for the full control effect
#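 Compounds are pin-transferred into medium, infected erythrocytes (2% hematocrit, 0.1% parasitemia final) are added, and plates sit one parasite generation at 37 C in 5% CO2. Detection reagent is then added and luminescence measured.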
# An asterisk follows results filed as active; i = inactive; ? = inconclusive; · = no result shown; [ ] = remark or other dose. Unless noted, calls come from the whole dose curve; as a rule, active = well fitted inhibition curve with a large enough effect; inconclusive = small, poorly fitted or top-dose-only effect, or another doubt; inactive = no such curve, though single readings can be large or run the other way.
SMILES,Pf growth 96h,Cycloheximide cs,LmPK inhibitor,Shiga inhibitor,Pf growth 48h
C=CCNC(=O)c1ccc(-c2cccc([N+](=O)[O-])c2)o1,-29.6%,37.1*,-2.0%,69.3*,52.7%
CCOC(=O)c1sc(NNC(=O)c2ccc(F)cc2)nc1C,?,21.9*,0.0%,55.9*,?
O=C(NCc1cccnc1)Nc1cccc(F)c1,18.7%,-1.5,0.3%,9.3,3.9%
CCOC(=O)N1CCN(C(=O)c2cc(C)no2)CC1,11.1%,-9.0,1.6%,-13.3,·
COc1ccc(-n2c(SCC(N)=O)nc3sc4c(c3c2=O)CCC4)cc1,-4.6%,4.5,2.0%,8.0,7.3%
Cc1cccc(C)c1NC(=O)Cn1c(=O)n(CCCC(=O)NC2CCN(Cc3ccccc3)CC2)c(=O)c2ccccc21,1.8%,-2.3,6.5%,-7.4,-85.2%
Oc1ccc(O)c(/C(=N/Nc2ccccc2)c2ccccc2)c1,?,27.3*,-5.2%,16.9,?
CC(c1ccccc1)N1CC(C(=O)N2CCCC(C(N)=O)C2)CC1=O (configuration not stated),-13.5%,·,·,·,-11.0%
CC(C)CCC(=O)OC1CCC2C3CCC4=CC(=O)CC[C@]4(C)C3CC[C@]12C (some centres not stated),12µM*,·,·,·,13.5µM*
COc1ccc(CCNC(=O)c2cc(S(=O)(=O)N3CCOCC3)ccc2N2CCCC2)cc1OC,-8.9%,·,·,·,?
CC(C)Nc1nc(NNc2nc(Cl)nc(NC(C)(C)C)n2)nc(NC(C)C)n1,13.1µM*,-1.3,-5.0%,-7.2,?
O=C(CC1C(=O)NCCN1C(=O)c1ccccc1)Nc1cc(Cl)ccc1Cl (configuration not stated),23.1%,-1.3,-5.3%,-3.6,78.3%
COc1ccc(Cn2cc3c(-c4ccc(F)cc4)nnc-3c3cc(OC)c(OC)cc32)cc1,0.147µM*,7.0,2.8%,-6.9,0.147µM*
CCC1Oc2ccccc2N(CC(=O)NCc2cccs2)C1=O (configuration not stated),-26.6%,29.9,2.1%,25.5,?
Cc1cc(C)n(C(C)CC(=O)Nc2ccc3c(c2)OCO3)n1 (configuration not stated),102.9%,23.6*,-0.2%,9.7,27.9%
CCOc1ncccc1C(=O)NC(C)CCc1ccccc1 (configuration not stated),2.1%,-4.0,-4.3%,-11.2,-7.2%[0.00184 µM]
CC(/C=N/NC(=O)c1cc(-c2cccs2)[nH]n1)=C\c1ccccc1,?,8.9,0.4%,10.0,-13.2%
Cc1ccc(-c2cc(C(=O)NCCCN3CCOCC3)no2)cc1,·,-2.0,-0.2%,-7.9,?
Cc1ccc(SCC(=O)NN2C(=O)c3ccccc3C2=O)cc1,?,3.2,8.4%,-10.8,22.2%
Cn1c(=O)c(=O)n(C)c2cc(S(=O)(=O)NCCOc3ccccc3)ccc21,10.8%,-2.6,-1.9%,-2.7,-1.7%
COc1cc(-c2nn3c(-c4ccco4)nnc3s2)cc(OC)c1OC,?,-1.9,-0.9%,33.3,28.4%
FC(F)(F)c1ccc(NC2=NCCCS2)cc1,29.4%,30.4*,-1.0%,43.0*,75.2%
O=C(c1ccc(COc2c(F)c(F)c(F)c(F)c2F)o1)N1CCOCC1,13.1µM*,-2.0,2.6%,10.4,5.0%
Clc1ccc(-n2nnc(-c3cccnc3Cl)n2)cn1,278.7%,34.8*,-2.3%,49.6*,113.6%
COc1ccccc1OCc1ccc(C(=O)N2CCOCC2)o1,18.4%,-0.6,-2.6%,16.1,37.1%
SMILES,Pf growth 96h,Cycloheximide cs,LmPK inhibitor,Shiga inhibitor,Pf growth 48h
CCC(C)[C@H](NC(=O)N1CCN(c2cccc(C(F)(F)F)c2)CC1)C(=O)OC (some centres not stated),5.22µM*,-4.7,0.2%,-5.3,·
CCCC[C@]12Cc3ccccc3C(O1)c1c(c3ccccc3oc1=O)O2,?,-1.0,-9.6%[11.5 µM],i,-1.6%[5.75 µM]
CCN(CC)C(=O)c1ccc2nc(-c3ccccc3)c(-c3ccccc3)nc2c1,34.9%,-1.1,0.7%,-6.9,-16.5%
CC1CC1C(=O)Nc1cc(C(F)(F)F)ccc1N1CCOCC1 (configuration not stated),-14.4%,-1.7,-1.8%,-12.3,?
O=C(NCc1cccs1)C(=O)NCC1OCCCN1S(=O)(=O)c1ccccc1 (configuration not stated),-24.0%,7.2,3.5%,13.5,5.9%
CC(C)Sc1nc2c(c(=O)[nH]c(=O)n2C)n1Cc1ccc(Cl)cc1,13.1µM*,-3.2,-1.2%,-11.2,?
O=C(N/N=C/c1c[nH]c2ccccc12)c1ccc(O)c(O)c1,-2.0%,24.0*,-4.0%,64.4*,-64.9%
COc1ccc(/C=C2\CC/C(=C\c3ccc(OC)cc3OC)C2=O)c(OC)c1,?,25.9*,1.1%,60.2*,?
O=C(c1cc(-c2cccc(O)c2)on1)N1CCCCC1,?,35.1*,-22.5%,36.8*,199.5%
Cc1c(Cl)ccc(S(=O)(=O)NCCN2CCOCC2)c1Cl,-3.4%,0.0,-2.2%,10.7,0.131µM*
Cc1coc2c1C(=O)C(=O)c1c-2ccc2c(C)cccc12,?,18.1*,-2.4%,35.4*,?
COc1ccc(NC(=O)C(=O)NCC(c2ccco2)N2CCc3ccccc32)cc1 (configuration not stated),15.4%,·,·,·,-14.0%
Oc1ccc(C[C@H]2CNCCN2CCCCC2CCCCC2)cc1,?,·,·,·,8.28µM*
N#CC(C#N)=Cc1cn(-c2ncc(C(F)(F)F)cc2Cl)c2ccccc12,2.2%,5.1,6.6%,13.5,-25.3%
COCCCN1C(=O)c2ccc(C(=O)Nc3cccc(OC)c3)cc2C1=O,-12.1%,37.2*,-26.7%,53.4*,55.4%
CC(C)NC(=O)COc1coc(CN2CCN(c3cccc(Cl)c3)CC2)cc1=O,11.7µM*,-3.1,-23.0%,-6.8,2.4%
COc1ccc(/C=C/C(=O)NC(=S)NNC(=O)c2ccco2)cc1OC,19.6%,-2.6,3.6%,0.3,?

# Source: PubChem BioAssay
